Tgondii IFNg: T. gondii growth inhibition with IFN-gamma, primary screen, cell-based. hit rate 3.8% among 69,000. activity change, negative = inhibition, % (no concentration beside the values). Toxoplasma gondii growth in IFN-gamma-treated host cells; hits give low values. AID 1259416, 2018; in the data active means activity change below about -70%, passing the limit was not always enough;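 further: host cells are HeLa cells infected with Toxoplasma gondii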
* marks the source's active call; other numbers are inactive results; ! = not confirmed by another sample. Many of the other results were omitted from the sample, so hits are more common in it than they were.

SMILES	Tgondii IFNg
O=C(c1ccco1)N1Cc2nccn2CC(COc2cccnc2)C1 (centres undefined)	0.4
Cc1oc(-c2ccc3ccccc3c2)nc1CN1CCN(S(N)(=O)=O)CC1	36.2
Cc1cccc(CN2CCc3onc(CN(C)C)c3C2)n1	-2.0
CC1=C(C(=O)NCCCN2CC(C)CC(C)C2)C2(CCCCCC2)OC1=O (centres undefined)	58.3
Cc1cc(/C=C/c2ccccc2)cnc1N	170.8
Cc1ccc(NCc2ccc(C(=O)NCC3(CO)CCC3)cc2)cc1	-6.9
CCOC(=O)c1c(CSC2CCCCC2)oc2ccc(O)cc12	-103.8*
Cc1cnn(Cc2nc(-c3ccc(NC(=O)CCc4ccccc4)cc3)oc2C)c1	-83.7*
CCCCc1nc2ccccc2n1CC(O)COC1CC=CCC1 (centres undefined)	-30.8
CC(C)CN1C(=O)CCc2cc(NC(=O)CCc3ccccc3)ccc21	-98.2*
CC(C)Nc1ncnc2c1CCN(CCN1CCCC1)CC2	-35.5
COc1ccc(CN2CCN(C)C[C@@H]2c2ccccc2)c(OC)c1OC	1.4
O=C(Nc1cccc(Cl)c1)c1c(O)c2ccccc2n(-c2ccccc2)c1=O	93.2
Cc1nn(Cc2nc(-c3ccc(NC(=O)c4ccc(F)cc4F)cc3)oc2C)c(C)c1C	-100.6*
Cc1ccc(C(=O)NCCc2csc(-c3cccc(F)c3)n2)cc1	-23.9
C=CC[C@@H]1CC=C[C@@H](C)N1C(=O)CC1(c2cccc(C(F)(F)F)c2)CC(=O)N(C2CC2)C1=O (some centres undefined)	25.9
CN1CCN(CCCN(C)CC(C)(C)c2ccc(Cl)cc2)CC1	-9.2
COc1ccc(-c2ccccc2)cc1-n1ccnc1-c1cnc[nH]1	-81.6*
O=C(CCC1N=C2c3ccccc3N=C(SCc3ccc(F)cc3)N2C1=O)NCc1cccs1 (centres undefined)	-17.9
Cn1nccc1-c1cc(C(=O)NC(C)(C)CN2CCCCC2)c2ccccc2n1	0.4
COC1CC2CCC(C)C(O)(O2)C(=O)C(=O)N2CCCCC2C(=O)OC(C(C)CC2CCC(O)C(OC)C2)CC(=O)C(C)/C=C(\C)C(O)C(OC)C(=O)C(C)CC(C)/C=C/C=C/C=C/1C (centres undefined)	10.0
Cc1noc(C)c1S(=O)(=O)N(C)C[C@@H]1OCc2cnnn2CCCC(=O)N([C@@H](C)CO)C[C@H]1C	74.3
O=C(Cn1ncc2ccccc2c1=O)Nc1ccc2c(c1)CN(Cc1ccccc1)C2	2.1
CCN(C(=O)c1cccc(NC(=O)c2ccc(=O)[nH]c2)c1)c1ccccc1	-34.9
CC(=O)O[C@@H]1CC2C(C)(C)C(=O)C=C[C@]2(C)C2CC[C@@]3(C)[C@H](c4ccoc4)OC(=O)[C@H]4O[C@]43[C@@]21C (some centres undefined)	16.1
SMILES	Tgondii IFNg
Cc1ccc(-c2cc(O)c3c(c2)CN(C(=O)CCN2CCCO2)CCO3)s1	-75.4*
CC(C)NC(=O)c1ccc2ncnc(N3CCCCC3)c2c1	-10.0
COc1ccc(-c2cc(C(=O)Nc3ccc(C)cc3-c3cc(C)[nH]n3)no2)cc1	-78.1*
O=C(NCCc1csc(-c2ccc(F)cc2)n1)c1ccccc1Cl	36.8
Cc1cc(C)n(-c2cc(-c3ccccc3)nc3ncnn23)n1	0.8
COc1ccc(C(=O)C2CCCN(Cc3cn[nH]c3-c3ccc(F)cc3)C2)cc1OC (centres undefined)	4.8
COc1cccc(S(=O)(=O)N2CCCCN3[C@H](C2)[C@@H](c2ccc(C#CCC(C)C)cc2)[C@@H]3CO)c1	-33.4
Fc1cccc(CN2CCN(Cc3ccc(C4CCCCO4)s3)CC2)c1 (centres undefined)	-6.9
O=C1c2ccccc2C2(O)Nc3[nH]c(=O)[nH]c(=O)c3C12O (centres undefined)	-37.7
Cc1ncc(C(=O)N2CCC(c3cc4nc(C(C)C)cc(C(F)(F)F)n4n3)CC2)c(C)n1	-2.8
Cn1cc(-c2ccncc2)c(-c2ccc(CNC(=O)COCC3CCCCO3)cc2)n1 (centres undefined)	-92.0*
C[C@H](CO)N1C[C@H](C)[C@H](CN(C)C(=O)NC2CCCC2)Oc2cc(-c3cncnc3)ccc2S1(=O)=O	43.7
COCC(=O)N1C[C@H](C)[C@@H](OC)CN(C)C(=O)c2ccc(NC(=O)Nc3cccc(F)c3)cc2OC[C@@H]1C	-35.0
COc1ccc(C(=O)N2CCc3c([nH]c4ccccc34)C2c2ccc(F)cc2)cc1 (centres undefined)	-130.0*
CC(=O)c1ccc(N2CCC(C)CC2)c(F)c1	-7.7
O=C(COc1ccc(F)cc1)OCCN1CCOCC1	13.1
CCc1ccc(Nc2nc(C(=O)NCCOC)nc3ccccc23)cc1	-54.0
CCCNC(=O)N1[C@H](CO)[C@H](c2ccccc2C2=CCCCC2)[C@@H]1C#N	-33.0
Cc1cnc(C(=O)N2CC[C@@H]3C[C@@H](C)O[C@H]3C2)cn1	2.4
COc1ccccc1C#Cc1ccc2c(c1)[C@@H]1[C@@H](CCN1S(=O)(=O)c1cn(C)cn1)[C@@H](CO)N2	-5.6
Cn1ccnc1-c1nc(NCCN2CCOCC2)ncc1-c1cccs1	4.6
COCCn1c2c(ccc1=O)CC(NC(=O)c1ccc[nH]1)CC2 (centres undefined)	30.9
COc1ccc(CNC(=O)c2nc3c(s2)CCN(C(=O)CC(C)C)CC3)cc1	17.2
Cc1ccc(-c2nc(NC(=O)c3cncc(-c4cccs4)c3)sc2C)cc1Cl	-21.4
C(=C/c1ccc2ccccc2n1)/c1ccc2c(c1)OCO2	-93.6*
SMILES	Tgondii IFNg
CC(C)NC(=O)N1CCC2(CC1)COc1ccccc1S(=O)(=O)N(CC1CC1)C2	-13.8
C[C@H](CO)N1C[C@H](C)[C@H](CN(C)CC2CCCCC2)OCc2cnnn2CCCC1=O	181.4
CCOc1ccccc1CN(C)Cc1cc(-c2ccncc2)no1	21.1
CC(=O)N1C(C(=O)O)CSC1c1cccs1 (centres undefined)	10.5
COC(=O)C1(C)CCN(c2nc(-c3cccnc3)nc3c2cnn3C)CC1	-40.6
Cc1nn(-c2ccccc2)c(-c2ccccc2)c1C(=O)O	26.1
CNC(=O)c1cc(=O)n(CC(=O)Nc2c(C)cc(C)cc2C)c2ccccc12	-11.8
CN(C)CC1(O)CCCN(C(=O)c2cnc3ccccn3c2=O)C1 (centres undefined)	4.8
Cc1cc(Br)cc2[nH]cnc12	-52.7
COc1cccc(S(=O)(=O)Nc2ccc3c(c2)C(=O)N(C)C[C@H](OC)[C@H](C)CN(Cc2ccccc2F)[C@@H](C)CO3)c1	-45.4
CC(C(=O)N1CCCC(c2cc3cccnc3[nH]2)C1)N1CCOCC1 (centres undefined)	31.6
CNCCCC12CCC(c3ccccc31)c1ccccc12	-78.6*!
Cc1nc(S(=O)(=O)N2CC(c3cccnc3)C2)cn1C	3.6
Cc1ccsc1C(=O)N1CCc2nc(-c3cnn(C)c3)nc(NC(C)C)c2C1	-27.1
Cc1nc(-c2ccc(Cl)cc2)sc1CCNC(=O)C(=O)Nc1ccc2c(c1)OCO2	-89.8*
CN1CC(=O)N2CCN(S(=O)(=O)c3ccc(Cl)s3)CC2C1=O (centres undefined)	5.3
COc1ccc(-c2cc(C3CNC3)nc(C)n2)cc1	-77.2*
Cc1oc(-c2ccc(C(=O)NCCN3CCOCC3)cc2)nc1CN1CCc2ccccc21	54.8
O=c1[nH]c(-c2ccccc2)nnc1/C=C/c1ccccc1	-84.5*
COc1ccc(NC(=O)c2nnn(Cc3nc(-c4ccccc4)oc3C)c2C)cc1	-94.2*
Cc1c(C(=O)N2CC(C)CC(C)C2)oc2ccc3c(c12)C(=O)CC1(CCCCC1)O3 (centres undefined)	-51.3
NC(=O)Nc1cc(-c2cccc(F)c2)sc1C(=O)N[C@H]1CCCNC1	-83.9*
Cc1cccc(CN2CCOCC3(CCN(Cc4ccco4)C3)C2)n1 (centres undefined)	1.7
CCOC(=O)Nc1nnc(CCc2ccccc2)s1	0.4

High-throughput results deposited in PubChem by Broad Institute.
